High-throughput results as filed in PubChem BioAssay.
Rows were chosen to be rich in hits. Some 8.8% of all compounds tested hit in one or more screens of this group.
KB-3-1 tox – kills parental KB-3-1 adenocarcinoma cells. AID 1347075. Potency, µM (titrated, usually from 46.1 µM), actives largely listed as cytotoxic. actives 1.4% (n = 400,000). KB-3-1 viability, CellTiter-Glo ATP luminescence, 72 h; note: nearly all actives have a fitted effect of over 60% in size
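Screening of KB-3-1 cells (DMEM, 10% FBS, phenol-red free) ran from lowest to highest compound concentration; after 72 h at 37 °C viability was read luminescently and curves fitted.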
KB-V1 MDR tox – KB-V1 MDR subline cytotoxicity; KB-V1 MDR cells viability, CellTiter-Glo, 72 h; Potency, µM (doses to about 46.1 µM), most hits filed as cytotoxic; actives 3.4% (n = 400,000); note: nearly all actives have a fitted effect of over 60% in size
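Cytotoxicity via CellTiter-Glo luminescence after 72 h compound exposure at 37 degrees C. Cells: drug-selected KB-V1 line, DMEM phenol-red free plus 10% FBS. Compounds tested at multiple concentrations; normalized data fitted to concentration-effect curves.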
IL-1B inflam inh – inflammasome signaling inhibition, IL-1 beta readout | THP-1 LPS/ATP IL-1B secretion, AlphaLISA, 16 h; stronger effect = lower value | activity change, % at 57.5 µM | actives 4.7% (n = 360,000) | AID 743279; in the data active = activity change below about -50%; inconclusive = mostly about -30% to -49%
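THP-1 cells pretreated 1 hr with compounds (up to 57.5 uM final), then stimulated with LPS (250 ng/mL final) plus ATP (1.25 mM final); secreted IL-1B measured by AlphaLISA after 16 hr, decreased signal indicating inhibition.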
HT1080 IDH1KD tx – HT-1080 IDH1 knockdown cell toxicity (counter line) | HT-1080 IDH1 knockdown viability, ATP luminescence, 48 h | actives 2% (n = 360,000) | Potency, µM (titrated, usually from 46.1 µM), most hits filed as cytotoxic
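Luminescent ATP read-out (CellTiter-Glo, 10 min at room temperature) after 48 h compound exposure at 37 °C gave viability of IDH1-knockdown HT-1080 cells. Activity was normalised to DMSO and cell-free wells, then fitted as concentration-response curves.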
HT1080-NT tox – kills 2HG-producing HT-1080-NT fibrosarcoma cells; Potency, µM (top dose mostly 46.1 µM), hits mostly cytotoxic; AID 686970; actives 1.6% (n = 360,000); HT-1080-NT fibrosarcoma viability, CellTiter-Glo ATP luminescence, 48 h;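 note: NT is the 2HG producing partner of a matched IDH1 knockdown line; nearly all actives have a fitted effect of over 55% in size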
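HT-1080-NT fibrosarcoma cells (2HG-overproducing), 750 cells/well in RPMI with 5% FBS, dosed after 2 h and incubated 48 h at 37C. CellTiter-Glo luminescence normalized to DMSO and no-cell wells; concentration-response curves fitted and classed.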
Of the large screens only hits and unclear results are named; the others gave an inactive call. Unless noted, calls come from the whole dose curve; as a rule, active = well fitted curve in the direction sought with a large enough effect; inconclusive = small, poorly fitted or top-dose-only effect, or another doubt; inactive = no such curve, though single readings can be large; an effect the other way counts as inactive or inconclusive.

Cc1ccc(NS(=O)(=O)c2ccc3c(c2)n(C)c(=O)n3C)cc1	KB-3-1 tox inconclusive
Cc1noc(C)c1CSc1ccccc1C(=O)N1CCN(c2ccccc2)CC1	none
COC(=O)c1ccc(C(=O)OC)c(NC(=O)Cc2cccs2)c1	none
CC12CCC(C(=O)Nc3ccncc3)(CC1O)C2(C)C (stereo not given)	none
Clc1ccccc1CN1CCc2nc(N3CCN(c4ncccn4)CC3)ncc2C1	KB-3-1 tox inconclusive, KB-V1 MDR tox 18.4µM (no result: IL-1B inflam inh, HT1080 IDH1KD tx, HT1080-NT tox)
CCOc1ccc2ccccc2c1/C=N/NC(=O)c1cc(C)[nH]n1	KB-V1 MDR tox inconclusive, IL-1B inflam inh inconclusive
COc1ccc(-c2noc(CCC(=O)NCc3cc(Br)ccc3OC)n2)cc1	KB-V1 MDR tox inconclusive, IL-1B inflam inh -89.6
CN1CCN(C2CN(Cc3cn(Cc4ccc(F)cc4)nn3)S(=O)(=O)C2)CC1 (stereo not given)	IL-1B inflam inh -65
COP(=O)(OC)c1ccc(NCc2cc(O)ccc2O)cc1	none
Cc1cc2nc(/N=C(\N)NC(=O)C(C)C)nc(C)c2cc1C	KB-3-1 tox 14.6µM, IL-1B inflam inh -93.5
O=C1N=C(N2CCN(Cc3ccccc3)CC2)S/C1=C/c1cccs1	KB-V1 MDR tox inconclusive (no result: IL-1B inflam inh)
CC1CCN(c2c(NCc3ccc(C(=O)N4CCc5ccccc54)cc3)c(=O)c2=O)CC1	KB-3-1 tox 1.64µM, HT1080 IDH1KD tx 4.11µM, HT1080-NT tox 5.17µM
Cc1ccc(N(Cc2ccccc2)C(=O)c2ccc(S(=O)(=O)N3CCOCC3)cc2)cc1	IL-1B inflam inh -60
N=c1sccn1CC(=O)Nc1ccccc1Sc1ccccc1	IL-1B inflam inh -54.8
CCOC(=O)[C@]12CCC=C1N(CCC1=CCCCC1)C(=O)[C@H](CC(=O)NCc1cccs1)C2	none
Nc1nnc(-c2ccc([N+](=O)[O-])o2)s1	KB-3-1 tox inconclusive, HT1080-NT tox 23µM
CC(=O)OC1CCC2(C)C(CCC3C2CC(=O)C2(C)C3CC(C3CCCC3=O)C2C(C)=O)C1 (stereo not given)	none
CC[C@]1(c2ccccc2)C(=O)N(C(=O)OC)N1C(=O)OC	IL-1B inflam inh -81
Cc1ccc(-c2cc(C(=O)NCCCn3ccnc3)c3cc(Br)ccc3n2)o1	KB-V1 MDR tox 20.6µM, IL-1B inflam inh inconclusive
C#CCn1c(=NC(=O)c2cc(-c3cccs3)nc3ccccc23)sc2cc(S(N)(=O)=O)ccc21	HT1080 IDH1KD tx 25.9µM, HT1080-NT tox inconclusive
COc1cccc2c1C(=O)/C(=C\c1ccc(N(C)C)cc1)C2	KB-V1 MDR tox inconclusive (no result: IL-1B inflam inh, HT1080 IDH1KD tx, HT1080-NT tox)
OC[C@@H]1CN(Cc2ccc(-c3ccccc3)cc2)C[C@H](n2cnc3c(NCc4ccncc4)ncnc32)O1	KB-3-1 tox inconclusive, KB-V1 MDR tox inconclusive, HT1080 IDH1KD tx 23µM, HT1080-NT tox inconclusive
COc1ccc(C(=O)Nc2ccc3c(c2)OCCO3)c(OC)c1	none
Cc1ccc(Cl)cc1NC(=S)N(CCN(C)C)C(C)c1ccccn1 (stereo not given)	IL-1B inflam inh -73.5
COc1ccc(NS(=O)(=O)c2ccc(N3CCOCC3)c(NC(=O)c3ccc(OC)cc3)c2)cc1	KB-V1 MDR tox 18µM
CCOC(=O)c1nnc(-c2ccc(C)cc2)nc1Sc1ccccc1Cl	KB-3-1 tox inconclusive, IL-1B inflam inh -97
COc1cccc(-c2cccc(NC(=O)C3CCN(CCCn4cccn4)CC3)c2)c1	none
Cc1ccc(Nc2nc(N)nc(CN3CCN(c4ccccc4)CC3)n2)cc1Cl	KB-V1 MDR tox 16µM, IL-1B inflam inh inconclusive, HT1080 IDH1KD tx inconclusive
CCCCn1c(SCC(=O)N2c3ccccc3CCc3ccccc32)nc2c1c(=O)n(C)c(=O)n2C	KB-V1 MDR tox inconclusive
COc1ccc(Cl)cc1-c1cc(C(=O)NCc2cc(C(F)(F)F)cc(C(F)(F)F)c2)[nH]n1	HT1080 IDH1KD tx inconclusive, HT1080-NT tox 20.6µM
COC(=O)C[C@H]1C[C@H]2c3cc(NS(=O)(=O)c4cccc(OC)c4)ccc3O[C@H]2[C@@H](CO)O1	none
Cc1ccccc1Nc1nnc(SCC(=O)NC2CCCc3ccccc32)s1 (stereo not given)	KB-V1 MDR tox inconclusive
CSCC[C@H](NC(=O)OC(C)(C)C)c1nnc(SCc2ccccc2)o1	KB-3-1 tox inconclusive, KB-V1 MDR tox 9.2µM
Cc1c(C(=O)NCc2ccc(F)cc2)sc(=O)n1Cc1ccc(C(=O)c2ccccc2)cc1	KB-3-1 tox inconclusive, KB-V1 MDR tox 10.3µM
O=C(Nc1ccc2ccccc2c1)N1CCCN(CCOc2ccccc2)CC1	KB-3-1 tox inconclusive, KB-V1 MDR tox 15µM
CCOC(=O)c1c(S(=O)(=O)N2CCC(C(=O)Nc3cccc(C)n3)CC2)c(C)n(C)c1C	none (no result: IL-1B inflam inh, HT1080 IDH1KD tx, HT1080-NT tox)
N#CC1=C(SCC(N)=O)NC2=C(C(=O)c3ccccc32)C1c1ccc(Cl)cc1 (stereo not given)	KB-3-1 tox inconclusive, KB-V1 MDR tox inconclusive, IL-1B inflam inh -52
CC[C@@H](C)[C@@H]1CN([C@@H](C)CN2CCC[C@H]2CN2C(N)=NC[C@H]2CC(C)C)C(=N)N1CCCC1CCCC1	IL-1B inflam inh inconclusive
Cc1ccc2nc(NC(=O)c3ccc(S(=O)(=O)N4CCCc5ccccc54)cc3)sc2c1	HT1080 IDH1KD tx 16µM, HT1080-NT tox 18µM
Cc1cccc(-c2ccc3[nH]c4c(c3c2)CCN2C[C@@H]([C@H](C)O)[C@@H](N(C)C(=O)NC3CCCCC3)C[C@@H]42)c1	KB-3-1 tox inconclusive, HT1080 IDH1KD tx inconclusive, HT1080-NT tox inconclusive
Cc1ccc(CNC(=O)c2ccc3c(=O)c(O)c(-c4ccc(C)cc4)[nH]c3c2)cc1	KB-3-1 tox 4.6µM, KB-V1 MDR tox inconclusive
O=C(CN1C(=O)COc2ccc(Cl)cc21)NC1CC1	none
CC(C)CCOC(=O)C1C(c2ccccc2)C(C(=O)O)C1c1ccccc1 (stereo not given)	HT1080 IDH1KD tx 3.66µM, HT1080-NT tox 7.31µM
N#C/C(=C1/C(=O)Nc2ccc(Br)cc21)c1ccccn1	IL-1B inflam inh -62
N#C/C(=C\c1ccc(C#N)cc1)C(=O)c1ccccc1	none
CCC(c1nnnn1Cc1ccco1)N(CCc1ccccc1)Cc1cc2cc(C)ccc2[nH]c1=O (stereo not given)	KB-3-1 tox inconclusive, KB-V1 MDR tox inconclusive, IL-1B inflam inh -52, HT1080 IDH1KD tx inconclusive
C=CCNC(=O)/C(C#N)=C/c1cn(-c2ccccc2)nc1-c1ccc(OC)c([N+](=O)[O-])c1	none
Cc1oc(-c2ccc(C(=O)N(C)Cc3ccccc3)cc2)nc1CN1CCc2ccccc21	KB-3-1 tox 15µM, KB-V1 MDR tox 13µM (no result: IL-1B inflam inh, HT1080 IDH1KD tx, HT1080-NT tox)
CCOc1ccc(NC(=S)NC23CC4CC(CC(C4)C2)C3)cc1	none
O=S(=O)(c1ccc2ncn(O)c2c1)N1CCOCC1	KB-V1 MDR tox inconclusive
CC1(C)CC(=O)C2=C(C1)NC(Nc1nc3ccccc3o1)=NC2c1cccc(F)c1 (stereo not given)	none (no result: IL-1B inflam inh, HT1080 IDH1KD tx, HT1080-NT tox)
CCCCCC(=O)Nc1ccc(S(=O)(=O)NC2=NCCCCC2)cc1	none
Cc1c(N(C(=O)CNC(=O)c2ccccc2)C2(C(=O)NC3CCCC3)CCCCC2)c(=O)n(-c2ccccc2)n1C	none
CC(=O)Nc1ccc(NC(=O)C2CCCN2/C=C/C(=O)C(F)(F)F)cc1 (stereo not given)	none
O=C(Nc1cc(S(=O)(=O)Nc2ccc(Cl)cc2)ccc1N1CCCCC1)c1ccc(F)cc1Cl	KB-3-1 tox 16µM, KB-V1 MDR tox inconclusive, IL-1B inflam inh inconclusive, HT1080 IDH1KD tx inconclusive, HT1080-NT tox inconclusive
CC(=O)Nc1ccccc1N(CC(O)Cn1c2ccccc2c2ccccc21)S(=O)(=O)c1ccc(C)cc1 (stereo not given)	KB-V1 MDR tox inconclusive, IL-1B inflam inh inconclusive, HT1080 IDH1KD tx 15µM, HT1080-NT tox inconclusive
Cn1c(=O)n(C)c2cc([N+](=O)[O-])c(N3CCN(S(=O)(=O)c4ccccc4)CC3)cc21	KB-3-1 tox inconclusive, KB-V1 MDR tox 2.9µM
CCN(CC)C(=O)c1cccc(-c2csc(C(O)c3ccc(OC)cc3)n2)c1 (stereo not given)	KB-3-1 tox inconclusive, KB-V1 MDR tox 18µM, HT1080 IDH1KD tx inconclusive
